# B2AR arrestin: beta2AR (human) beta-arrestin recruitment activity. P07550. beta-arrestin recruitment to beta2AR, cell-based reporter. Potency, µM (titrated, usually from 46.1 µM), for the others: at the highest dose activation, hits mostly activators. 0.02% of 330,000 active. AID 492947;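 note: 0% = DMSO controls and full agonism = EC100 isoproterenol or metaproterenol; nearly all actives have a fitted effect of over 65% in size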
# RORgamma inh: blocks mouse ROR gamma transcriptional activity; P51450; Drosophila S2 Gal4-RORgamma UAS-luciferase reporter, 20 h; Potency, µM (top dose mostly 53.6 µM), inactives show top-dose activity change, negative = inhibition, actives largely listed as inhibitors; 5.4% of 310,000 active; AID 2551; note: nearly all actives have a fitted effect of over 60% in size
#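 Luciferase reporter read in Schneider cells carrying Gal4-RORγ (mouse) and UAS-Photinus luciferase; cells given compound 1 h before 700 uM copper sulfate induction, then incubated 20 h at ambient temperature.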
# VP16 counter: Gal4-VP16 reporter inhibition counter-screen; Drosophila S2 Gal4-VP16 UAS-luciferase, luminescence, 20 h; AID 2546; Potency, µM (doses to about 53.6 µM), for the others: at the highest dose activity, negative = inhibition, most hits filed as inhibitors; 3.5% of 310,000 active;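 note: Gal4-VP16 expression switched on by copper sulfate through the metallothionein promoter; nearly all actives have a fitted effect of over 50% in size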
# NPSR antagonist: blocks cAMP signaling of the human neuropeptide S receptor; Potency, µM (series often up to 38.3 µM), without a hit: at the highest dose activity change, negative = inhibition, actives largely listed as inhibitors; 1% of 220,000 active; CHO-NPSR cells, cAMP TR-FRET, antagonist mode; Q6W5P4; note: nearly all actives have a fitted effect of over 50% in size
# Target sequence (Q6W5P4 whole entry, looked up): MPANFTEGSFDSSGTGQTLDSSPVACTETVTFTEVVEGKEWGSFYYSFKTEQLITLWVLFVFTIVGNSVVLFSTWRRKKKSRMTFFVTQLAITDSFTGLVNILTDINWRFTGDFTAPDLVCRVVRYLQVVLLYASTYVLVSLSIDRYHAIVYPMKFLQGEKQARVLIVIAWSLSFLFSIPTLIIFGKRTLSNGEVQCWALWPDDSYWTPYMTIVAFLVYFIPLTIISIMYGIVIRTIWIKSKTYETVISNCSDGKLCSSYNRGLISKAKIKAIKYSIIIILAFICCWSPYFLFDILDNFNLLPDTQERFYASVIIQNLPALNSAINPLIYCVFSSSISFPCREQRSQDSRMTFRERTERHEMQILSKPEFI
# * = called active by the depositor; u = inconclusive; x = no result given; [ ] = remark or other dose. A selection: hits, their analogues and other compounds. The true share with any hit is near 5.7%. Calls come from the whole dose curve; as a rule, active = well fitted curve in the direction sought with a large enough effect; inconclusive = small, poorly fitted or top-dose-only effect, or another doubt; inactive = no such curve, though single readings can be large; an effect the other way counts as inactive or inconclusive. Unless noted, % is set by controls: 0 for no effect and ±100 for the full control effect; potency is the fitted concentration of half-maximal effect.
SMILES,B2AR arrestin,RORgamma inh,VP16 counter,NPSR antagonist
COc1ccc(-c2nc(CS(=O)CC(=O)NCc3ccc4c(c3)OCO4)c(C)o2)cc1 (stereo not drawn),0%,11µM*,4%,-8%[46.1 µM]
CC1(C)CCC[C@@](C)([C@H]2CC[C@]3(C)[C@@H]2[C@H](O)C[C@@H]2[C@@]4(C)CC[C@H](O)C(C)(C)[C@@H]4CC[C@]23C)O1,x,20%,5%,x
Cc1ccc(NC(=S)N2CC(C)OC(C)C2)cc1C (stereo not drawn),-1%,16µM*,u,x
CCOc1ccc(-c2nnc(-c3ccc(OC)cc3)o2)cc1,0%,-14%,u,-19%[46.1 µM]
Cn1c(CNC(=O)OC(C)(C)C)nnc1SCC(=O)N1CCOCC1,0%,-25%,-2%,10%
O=c1c(-c2ccc(F)c(F)c2)nc2cncnc2n1C1CC1,x,-25%,-2%,x
Cc1ccc(/C=N/Nc2ncc(Cl)cc2Cl)s1,0%,4.5µM*,7.1µM*,-7%[46.1 µM]
NC(=S)N/N=C/c1coc2c(ccc3ccccc32)c1=O,-1%,5.6µM*,7.9µM*,-1%[46.1 µM]
CCN(CC)S(=O)(=O)c1ccc(N/N=C(\C)c2ccc3c(c2)OCO3)c([N+](=O)[O-])c1,1%,-25%,-10%,-22%
Cc1ccc(NC(=O)n2ncc3c(C)cccc32)c(C)c1,3%,-36%,u,x
N#CCCCS(=O)(=O)c1nc2ccccc2s1,x,-18%,-4%,x
COc1ccc(OC)c(/C=N\NC(=O)c2cc3c(ccc4ccccc43)o2)c1,0%,-36%,-13%,x
CCCNC(=S)NCc1ccc(Cl)cc1,0%,10µM*,-72%,5%
CC(=O)c1c(C)nc(Nc2nc(C)c3cc(C)ccc3n2)nc1C,0%,4µM*,u,20%
Cc1ccc(NC(=O)CSCC(=O)Nc2cc(Cl)ccc2N2CCOCC2)cc1,3%,x,x,x
Cc1ccc(C)c(NC(=S)NC(C)C(c2cccs2)N2CCOCC2)c1 (stereo not drawn),-2%,5µM*,11µM*,-6%
CCC(Oc1ccccc1C)C(=O)N1CCCN(C)CC1 (stereo not drawn),0%,x,x,x
CC(C)OCCCn1c(-c2ccc(Br)cc2)c[nH]c1=S,-1%,1µM*,2.8µM*,-36%
CCOC(=O)C1=C(C)NC(=S)NC1/C=C/c1ccccc1 (stereo not drawn),0%,1.8µM*,2µM*,-22%[46.1 µM]
O=C(O)C1CCCCC1C(=O)NCc1ccccn1 (stereo not drawn),0%,-33%,1%,16%
Cc1[nH]n(-c2ccccc2)c(=O)c1C=NCCc1ccccc1,0%,-10%,6%,5%
COc1cc([N+](=O)[O-])cc(/C=N/NC(=O)c2ccc(NC(=O)c3ccc(C)cc3)cc2)c1O,-1%,u,-8%[10 µM],-1%
COc1ccc(NC(=S)N2CCN(C/C=C/c3ccccc3)CC2)cc1OC,0%,10µM*,8%,-15%[46.1 µM]
O=S(=O)(Nc1ccc(O)c(Sc2nc3ccccc3s2)c1)c1cccc2ccccc12,-1%,u,7.9µM*,u
Nc1ccc(O)cc1C(=O)OCC(=O)c1ccc(C2CCCCC2)cc1,0%,7.1µM*,u,-2%
SMILES,B2AR arrestin,RORgamma inh,VP16 counter,NPSR antagonist
O=C1[C@H]2[C@H]3[C@H](O)[C@H](O)C/C(=N/OCc4ccccc4)[C@H]3CC[C@@H]2C(=O)N1Cc1ccc2c(c1)OCO2,x,22%[10 µM],-4%[10 µM],x
O=C(NNc1nc2c(F)cc(F)cc2s1)C1COc2ccccc2O1 (stereo not drawn),0%,13µM*,-25%,-1%
N#Cc1ccc(/C=N/NC(=S)Nc2ccc(S(=O)(=O)N3CCOCC3)cc2)cc1,0%,1.8µM*,u,-16%
COc1ccc(/C=N/NC(=O)c2ccc(N3CCCC3=O)cc2)cc1,-1%,-3%,-1%,x
CCc1ccccc1NC(=S)N(CCOC)C(C)c1ccco1 (stereo not drawn),0%,13µM*,-5%,-10%
O=C(CCl)N1c2ccccc2OCC1c1ccccc1 (stereo not drawn),3%,22%,-12%,u
CC1/C=C/C=C/C=C/C=C/C=C/C=C/C=C/C(OC2OC(C)C(O)C(N)C2O)CC2O[C@@](O)(CC(O)CC(O)C(O)CCC(O)CC(O)CC(=O)OC(C)[C@H](C)C1O)CC(O)C2C(=O)O (stereo partly drawn),x,-9%,-1%,x
CCn1cc(C2N3CC4(C)CN2CC(C)(C3)C4=O)c2ccccc21 (stereo not drawn),0%,2%,8%,-5%[46.1 µM]
O=C(Nc1nc2n(n1)C(c1ccc(Cl)cc1)CC(c1ccc(Cl)cc1)N2)c1ccco1 (stereo not drawn),0%,3.2µM*,3.5µM*,-27%[46.1 µM]
CC(C)(C)c1cc(C(=O)NN)n(Cc2ccc(F)cc2)n1,0%,11µM*,-11%,-9%
CC1=CC(=O)C2=C(C)CC[C@H]3[C@H](C)C(=O)O[C@@H]3C12 (stereo partly drawn),x,10%,-6%,x
S=c1[nH]c2ccc(Cl)cc2[nH]1,0%,-3%,7%,17%
Oc1c(Cl)cc(Cl)c2c1NCCC2,-2%,3.2µM*,5µM*,3%[46.1 µM]
CCCCCCC(=O)NNC(=O)c1c(O)c2ccccc2n(CC)c1=O,0%,11µM*,u,4%
CCCc1cc(=O)oc2cc(OCC(=O)NC3CCN(Cc4ccccc4)CC3)ccc12,0%,-20%,1%,x
O=C(CSc1nnc(-c2ccco2)o1)c1ccc[nH]1,3%,5%,23%,4%
O=C(CC1SC(=O)N(c2ccccc2)C1=O)Nc1ccc(Cl)cc1 (stereo not drawn),0%,16µM*,-6%,-1%[7.67 µM]
COc1ccc(C(=O)/C=C/c2ccc(O)cc2)c2c1CC(O)C(C)(C)O2 (stereo not drawn),-1%,x,x,x
Cc1cccc(C)c1NC1=NC(=S)N(c2ccccc2)C12CCOC(C)(C)C2 (stereo not drawn),0%,4µM*,u,-10%[46.1 µM]
Cc1ccc(NC(=O)Nc2nnc(-c3ccccc3)o2)cc1,0%,-26%,-11%,10%
CCNc1nc(SC(C)C(=O)OC)nc(N(C)C)n1 (stereo not drawn),0%,34%,3%,9%
CC(=O)c1cn(CCOc2cc(C)ccc2C)c2ccccc12,0%,u,4µM*,x
O=C(N/N=C/c1cn[nH]c1-c1ccc(Cl)cc1)c1ccc([N+](=O)[O-])cc1,0%,10µM*,u,-7%
COc1ccc(CNC(=S)Nc2ccc3nc(N4CCN(C)CC4)cc(C)c3c2)cc1,0%,-29%,-1%,-16%
